# Source: PubChem
# In the library only some 11% were active in any assay of this set; here they are far more common.
# BAZ2B inh: blocks human BAZ2B; 360,000 compounds, 4.4% hits; Potency, µM (series often up to 114 µM), without a hit: at the top dose activity change, negative = inhibition, most hits filed as inhibitors; AlphaScreen BAZ2B-H3K14Ac peptide displacement; Q9UIF8; AID 504333; also: % is scaled to controls: 0 for no effect and ±100 for the full control effect; nearly all actives have a fitted effect of over 60% in size
# Target sequence (Q9UIF8 whole entry, looked up): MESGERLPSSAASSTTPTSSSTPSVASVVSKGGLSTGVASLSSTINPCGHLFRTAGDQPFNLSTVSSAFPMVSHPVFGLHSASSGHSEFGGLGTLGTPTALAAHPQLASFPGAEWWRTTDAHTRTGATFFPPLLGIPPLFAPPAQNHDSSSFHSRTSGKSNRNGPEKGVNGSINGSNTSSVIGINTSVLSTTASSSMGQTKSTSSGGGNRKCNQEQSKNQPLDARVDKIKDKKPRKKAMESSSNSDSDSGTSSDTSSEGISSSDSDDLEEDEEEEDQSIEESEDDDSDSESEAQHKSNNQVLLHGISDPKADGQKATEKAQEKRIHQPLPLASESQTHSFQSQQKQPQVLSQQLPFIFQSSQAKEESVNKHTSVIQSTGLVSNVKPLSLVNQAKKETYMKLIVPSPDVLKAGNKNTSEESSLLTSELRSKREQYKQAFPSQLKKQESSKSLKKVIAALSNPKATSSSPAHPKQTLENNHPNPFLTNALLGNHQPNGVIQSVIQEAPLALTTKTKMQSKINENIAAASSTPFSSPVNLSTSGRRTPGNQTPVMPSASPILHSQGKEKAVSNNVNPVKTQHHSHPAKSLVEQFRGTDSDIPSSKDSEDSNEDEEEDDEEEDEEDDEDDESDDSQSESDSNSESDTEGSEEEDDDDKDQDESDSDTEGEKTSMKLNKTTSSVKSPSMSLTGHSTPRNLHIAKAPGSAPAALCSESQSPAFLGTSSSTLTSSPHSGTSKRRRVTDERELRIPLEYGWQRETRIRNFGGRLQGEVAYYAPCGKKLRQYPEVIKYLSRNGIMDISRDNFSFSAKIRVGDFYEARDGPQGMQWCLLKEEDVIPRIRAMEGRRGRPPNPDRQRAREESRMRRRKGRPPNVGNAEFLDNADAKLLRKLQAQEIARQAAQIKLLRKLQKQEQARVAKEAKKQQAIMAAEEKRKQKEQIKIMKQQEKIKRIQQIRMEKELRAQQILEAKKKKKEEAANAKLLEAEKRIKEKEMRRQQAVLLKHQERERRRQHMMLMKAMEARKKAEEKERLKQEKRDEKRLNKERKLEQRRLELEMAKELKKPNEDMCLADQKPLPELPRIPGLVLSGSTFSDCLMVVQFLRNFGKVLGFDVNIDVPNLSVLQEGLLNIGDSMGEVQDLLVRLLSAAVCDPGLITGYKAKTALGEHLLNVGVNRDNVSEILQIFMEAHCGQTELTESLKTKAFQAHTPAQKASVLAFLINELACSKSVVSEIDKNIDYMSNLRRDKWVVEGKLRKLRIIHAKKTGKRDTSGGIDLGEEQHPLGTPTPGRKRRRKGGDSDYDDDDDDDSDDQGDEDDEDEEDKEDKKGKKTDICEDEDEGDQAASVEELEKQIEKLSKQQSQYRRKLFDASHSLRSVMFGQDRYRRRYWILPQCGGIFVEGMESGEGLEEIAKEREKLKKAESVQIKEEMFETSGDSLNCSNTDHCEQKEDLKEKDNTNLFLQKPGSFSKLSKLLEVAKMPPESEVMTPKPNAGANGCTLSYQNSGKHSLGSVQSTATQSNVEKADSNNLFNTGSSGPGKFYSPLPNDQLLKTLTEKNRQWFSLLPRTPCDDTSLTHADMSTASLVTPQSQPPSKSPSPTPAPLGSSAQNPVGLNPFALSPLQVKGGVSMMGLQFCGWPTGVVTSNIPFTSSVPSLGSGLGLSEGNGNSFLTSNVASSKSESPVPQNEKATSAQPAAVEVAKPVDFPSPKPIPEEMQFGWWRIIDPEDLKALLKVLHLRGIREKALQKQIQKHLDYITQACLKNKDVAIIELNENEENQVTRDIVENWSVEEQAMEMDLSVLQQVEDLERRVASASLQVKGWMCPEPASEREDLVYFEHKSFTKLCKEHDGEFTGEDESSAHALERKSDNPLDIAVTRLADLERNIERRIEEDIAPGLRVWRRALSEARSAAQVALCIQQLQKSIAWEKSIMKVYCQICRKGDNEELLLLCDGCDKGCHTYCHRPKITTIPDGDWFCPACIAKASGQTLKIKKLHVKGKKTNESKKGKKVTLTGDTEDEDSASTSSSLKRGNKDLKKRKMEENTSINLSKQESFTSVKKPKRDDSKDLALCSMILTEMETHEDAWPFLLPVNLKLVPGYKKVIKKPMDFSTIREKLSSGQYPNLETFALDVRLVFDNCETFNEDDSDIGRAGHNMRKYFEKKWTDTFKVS
#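 Inhibition is scored as reduced AlphaScreen emission. The BAZ2B/b-H3(5-23)K14Ac complex (50 nM each) in PBS pH 7.4, 0.01% Tween-20 meets compound (up to 110 uM) for 30 min at RT before bead addition.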
# HP1b binding inh: blocks HP1-beta chromodomain binding to methylated histone tails | Potency, µM (titrated, usually from 114 µM), for the others: at the highest dose activity change, negative = inhibition, most hits filed as inhibitors | AID 540317 | AlphaScreen HP1-beta / biotin-H3K9me3 peptide binding | 390,000 compounds, 0.56% hits; also: nearly all actives have a fitted effect of over 70% in size
#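 HP1-beta protein (50 nM final) preincubated 30 min at room temperature with biotinylated H3(1-18)K9me3 peptide (50 nM) in PBS pH 7.4, 0.01% Tween-20, then compound added for 30 min. AlphaScreen streptavidin donor/nickel chelate acceptor beads (10 ug/mL final), 30 min dark, luminescence read.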
# G9a block: G9a (human) methyltransferase inhibition; Q96KQ7; AID 504332; 350,000 compounds, 8.8% hits; Potency, µM (titrated, usually from 102 µM), for the others: at the top dose activity, negative = inhibition, usual class: inhibitors; G9a H3K9 monomethylation, AlphaScreen, 2 h; also: % is scaled to controls: 0 for no effect and ±100 for the full control effect; nearly all actives have a fitted effect of over 75% in size
#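 Enzyme 20 nM + cpd, 15 min RT; add b-H3K9 pep 500 nM / SAM 20 uM; 2 h RT; anti-H3K9me1 Ab 0.5 ug/mL + SA donor / anti-rabbit acceptor beads 20 ug/mL each, 10 min; AlphaScreen read.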
# JMJD2A Tudor inh: JMJD2A Tudor domain (human) inhibition | AlphaScreen JMJD2A-Tudor / H3K4me3 peptide binding | 390,000 compounds, 4.4% hits | Potency, µM (top dose mostly 114 µM), for inactives: top-dose activity change, negative = inhibition, hits mostly inhibitors; also: % is scaled to controls: 0 for no effect and ±100 for the full control effect; nearly all actives have a fitted effect of over 50% in size
# L3MBTL1 inh: inhibitors of human L3MBTL1; Q9Y468; AlphaScreen L3MBTL1–H3K9me1 peptide binding; Potency, µM (top dose mostly 57.1 µM), without a hit: at the top dose activity, negative = inhibition, most hits filed as inhibitors; 230,000 compounds, 0.66% hits; AID 485360; also: % is scaled to controls: 0 for no effect and ±100 for the full control effect; nearly all actives have a fitted effect of over 60% in size
#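 AlphaScreen assay: L3MBTL1 (50 nM final) was preincubated 30 min at room temperature with biotinylated H3(1-15)K9me1 peptide (75 nM final), then 30 min with library compounds; streptavidin donor and nickel chelate acceptor beads (10 ug/mL final) added, 30 min dark.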
# * marks the source's active call; other numbers are inactive results; ? = inconclusive; . = no result shown; ! = a repeat was not active; [ ] = dose if it differs, or a comment. Calls follow the shape of the dose curve; as a rule, active = well fitted inhibition curve with a large enough effect; inconclusive = small, poorly fitted or top-dose-only effect; inactive = no such curve, though single readings can be large or run the other way. Potency is read from the fitted curve at half-maximal effect.
SMILES,BAZ2B inh,HP1b binding inh,G9a block,JMJD2A Tudor inh,L3MBTL1 inh
CC(=O)Nc1ccc(NC2CCCCC2NS(=O)(=O)c2ccc(Cl)cc2)cc1 (centres undefined),-33.8%,7.4%,39.8µM*,-7.2%,.
Cn1cnnc1SC1CCCCC1NS(=O)(=O)c1ccccc1 (centres undefined),10.9%,32.1%,3.2%[59 µM],-10.4%,-7.4%
O=S(=O)(c1cccs1)N1CCN(c2ccc(O)cc2)CC1,-29.3%,-15.3%,35.5µM*,-23.9%,-28.1%
CCOc1ccc(C2NC(=O)C(C#N)=C(S)N2c2ccc(OC)cc2)cc1OC (centres undefined),9.8%,13.3%,?,-23.2%,24.7%
COc1ccc(/C=C2\CCCC(C(=O)C(F)(F)F)=C2O)cc1,11.5%,31.0%,8.91µM*,-3.6%,.
CCOC(=O)c1c(NC(=O)c2ccccc2C(=O)O)sc2c1CCCC2,-2.3%,17.9%,3.7%,-17.2%,-2.2%
Cc1ccc2nc(-c3ccccn3)c(Nc3ccc(F)cc3)n2c1,5.62µM*,26.1%,12.1%[59 µM],?,.
O=C(O)c1cc(O)c2c(c1)[C@@H]([C@H]1c3cc(C(=O)O)cc(O)c3C(=O)c3c(O[C@@H]4O[C@H](CO)[C@@H](O)[C@H](O)[C@H]4O)cccc31)c1cccc(O[C@@H]3O[C@H](CO)[C@@H](O)[C@H](O)[C@H]3O)c1C2=O,.,1.26µM*,.,0.891µM*,0.112µM*
Cc1c(OCC(=O)NCCCn2ccnc2)ccc2c3c(c(=O)oc12)CCC3,-24.4%,36.3%,-13.8%,-9.0%,.
C=CCc1cccc2cc(C(=O)N3CCN(C(=O)c4ccccc4)CC3)c(=O)oc12,?,27.3%,14.1µM*,-15.5%,.
COCCNC(=O)/C(C#N)=C/c1c(N2CCN(c3ccc(OC)cc3)CC2)nc2c(C)cccn2c1=O,39.8µM*,-12.9%,28.2µM*,50.1µM*,.
COc1ccc(N=C2NC(=O)S/C2=C\c2ccc(N(C)C)cc2)cc1,-34.7%,-17.9%,-41.8%[59 µM],-30.1%,-0.1%
CC(=O)NCc1nc2cccnc2n1Cc1ccccc1,3.7%,29.3%[57 µM],-3.5%[59 µM],-1.3%,.
O=C(Nc1ccc(N2CCOCC2)c(Cl)c1)c1ccc(Br)o1,-0.2%,11.3%,-50.3%[12.7 µM],-12.0%,-7.1%
Cc1c(Cl)cccc1-c1ccc(CNCc2ccccn2)o1,25.1µM*,5.2%,79.4µM*,?,?
COC(=O)/C(C#N)=C/c1c(N2CCN(C)CC2)nc2ccccn2c1=O,2.9%,8.0%,-12.9%[2.33 µM],-4.4%,.
O=[N+]([O-])c1cccc(-c2ncc3ccccn23)c1,?,-14.6%,-41.6%,-29.9%,-3.2%
O=C(CC1C(=O)NCCN1Cc1ccc(Cl)c(F)c1)NC1CCCCC1 (centres undefined),0.1%,32.6%,57.4%,?,.
COc1ccc2c(c1[N+](=O)[O-])CCC/C2=N/OC(=O)c1ccccc1SC,?,16.0%,44.7µM*,-24.6%,-7.2%
COc1ccc(NC(=O)C(NS(=O)(=O)c2ccc3c(c2)CCCN3C(C)=O)C(C)C)c(OC)c1 (centres undefined),56.2µM*,6.6%,?,-23.9%,-2.5%
Cc1nc(-n2[nH]c3c(c2=O)CCCC3)[nH]c(=O)c1Cc1ccccc1,?,-5.5%,51.7%[59 µM],?,?
COc1ccc(NC(=O)C2CCCN(S(=O)(=O)c3ccc4[nH]c(=O)ccc4c3)C2)cc1 (centres undefined),2.1%,68.5%,12.8%,-7.0%,0.6%
O=C(/C=C\c1ccc(O)c(O)c1)O[C@@H]1C[C@](O)(C(=O)O)C[C@@H](O)[C@@H]1O,.,.,0.355µM*,.,.
CCCCc1nnc(NC(=O)c2nc3nccc(C)n3n2)s1,.,25.3%,?,-5.8%,-14.4%
COc1cc(NC(=S)N2CCC(C(N)=O)CC2)c(OC)cc1Cl,-18.6%,16.9%,44.7µM*,-18.7%,0.0%
CC(NC(=O)Nc1ccc(O)cc1)(C(F)(F)F)C(F)(F)F,1.1%,3.6%,11.2µM*,-15.9%,?
C=C(C)C(=O)Nc1cccc(C2=NOC3(C2)C[C@@H](C(N)=O)N(C(=O)c2ccc(Cl)cc2)C3)c1 (some centres undefined),11.2µM*,7.94µM*,?,7.08µM*,.
CCCN1CCN(CCCNC(=O)c2c(C)nn(-c3ccc(F)cc3)c2-n2cccc2)CC1,-12.4%,32.3%,0.8%[59 µM],7.2%,.
COc1cccc(C(=O)Nc2nc(-c3nnn(-c4ccccc4C(F)(F)F)c3C)ns2)c1,2.1%,39.1%,17.5%[59 µM],-12.3%,.
